Results from PubChem BioAssay AID1565 (Sanford-Burnham Center for Chemical Genomics, 2009).
The campaign covered roughly 290,000 compounds. About 3,200 (1.1%) were called active. Rule as the data show it: active = inhibition above about 60%; inactive = the rest. For the sample, actives were picked, then their nearest neighbours and some compounds at random.

Biological target: Phosphoethanolamine/phosphocholine phosphatase (Homo sapiens) (UniProt Q8TCT1)
Experiment: PubChem AID 1565
Settings: recombinant PHOSPHO1, absorbance phosphatase assay; at 13.3 µM; hits give high values

Chain of Phosphoethanolamine/phosphocholine phosphatase (Homo sapiens) (Q8TCT1 whole entry, looked up): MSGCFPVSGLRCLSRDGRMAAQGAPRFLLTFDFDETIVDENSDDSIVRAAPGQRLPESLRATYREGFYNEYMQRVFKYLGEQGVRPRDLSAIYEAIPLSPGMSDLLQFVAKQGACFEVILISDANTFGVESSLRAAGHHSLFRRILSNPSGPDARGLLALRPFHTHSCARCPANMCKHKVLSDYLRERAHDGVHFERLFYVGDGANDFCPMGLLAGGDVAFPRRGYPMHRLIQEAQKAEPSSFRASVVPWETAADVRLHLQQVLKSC

inhibition, inactive:
Cn1c(SCc2ccc(F)cc2)nnc1-c1ccncc1 35.1%
COc1cc2[nH]c(=S)n(CCN3CCCCC3C)c(=O)c2cc1OC (stereo not drawn) 24.2%
Cc1cccc(NC(=O)c2nnn(-c3cccc(C(F)(F)F)c3)c2N)c1 11.4%
Cc1ccc(-c2cc(N)on2)cc1 1.1%
COc1ccc2[nH]c(C(=O)N/N=C/c3cc(OC)c(OC)c(OC)c3)cc2c1 9.8%
COc1ccc(NS(=O)(=O)c2ccc(NC(=S)NC(=O)CC(C)C)cc2)cc1 -49.5%
COC(=O)c1cccc(N2C(=O)C3C4C=CC(CC4)C3C2=O)c1 (stereo not drawn) 37.1%
CCn1c(SCCC(C)C)nnc1-c1c[nH]c2ccccc12 0.7%
CN(C(=O)CCN1C(=O)/C(=C/c2ccccc2F)SC1=S)C1CCS(=O)(=O)C1 (stereo not drawn) 52.6%
Cc1cc(NC(=O)CSc2nc3c(cc2C#N)CCCCC3)no1 56%
CCCCNC(=O)CN1C(=O)NC(Cc2ccccc2)(Cc2ccccc2)C1=O 35%
CCCCn1c(SCC(=O)NCC2CCCO2)nc2ccc(N3CCOCC3)cc2c1=O (stereo not drawn) -6.7%
Cc1nc(SCC(=O)N2CCc3ccccc3C2)c2c(C)c(C)sc2n1 9.7%
CC(=O)c1cc(C#N)c(N2CCCCC2)nc1C 1.5%
CCc1nc2cccnc2n1-c1ccc(C(=O)O)cc1 35.1%
COc1ccc(OC)c(NC(=O)Cc2cccs2)c1 3.8%
COc1ccc(-n2nc(C(=O)NCC(=O)N3CCCCCC3)c3ccccc3c2=O)cc1Cl 36%
CC1CCN(C(=O)Cn2nnnc2CN2CCOCC2)CC1 47.5%
CCC(C(=O)OC)n1cnc2c(oc3ccccc32)c1=O (stereo not drawn) 1%
O=C(C1CC1)N1N=C(c2ccc(Br)cc2)CC1(O)C(F)(F)F (stereo not drawn) 15.6%
CCCc1nn2c(=O)cc(CSCC(=O)Nc3cccc(C)c3)nc2s1 24%
COC(=O)c1sc(=S)n(-c2ccc(Cl)cc2)c1C -2.1%
COc1cccc(C(=O)N2CCC(n3nccc3NC(=O)C3CCOC3)CC2)c1 (stereo not drawn) 40.8%
COc1ccccc1NC(=O)C1CCCN1S(=O)(=O)c1ccc(Cl)cc1 (stereo not drawn) 0%
Cc1ccc(NC(=O)COC(=O)C2C3CC4OC(=O)C2C4C3)cc1Cl (stereo not drawn) 23.2%
Cc1cc(C)c(SCCc2ccncc2)c(C)c1 24.1%
CCN(CC)C(=O)c1sc2nc(-c3ccccc3)ccc2c1N 21.4%
N#Cc1ccccc1-n1c(N)c(C(=O)N2CCCC2)sc1=S -13.6%
CC1CCC(NC(=O)CN(C)S(=O)(=O)c2ccc3c(c2)c(=O)n(C)c(=O)n3C)CC1 (stereo not drawn) 58.3%
COc1cc(/C=N/O)ccc1OCc1ccc([N+](=O)[O-])cc1 5.6%
COc1ccc(CCNC(=O)C(=O)NCC2OCCN2S(=O)(=O)c2cccs2)cc1OC (stereo not drawn) 4.5%
CCOc1ccc(C(C(=O)NCCOC)N(CCOC)C(=O)CCC(=O)Nc2ccccn2)cc1 (stereo not drawn) 1.5%
CCn1cc(CN2CCC(n3nccc3NC(=O)CCCc3ccccc3)CC2)c(C)n1 29%
Cc1ccc(C2Nc3cccc4cccc(c34)N2)cc1 13.8%
COc1ccc(C(=O)NCCn2nc(C)cc2C)cc1OC1CCN(C(C)=O)CC1 19.2%
COC(=O)c1sccc1NC(=O)CC1C(=O)NCCN1C(=O)Nc1ccc(F)cc1F (stereo not drawn) 31.6%
COc1ccc2cc(C(=O)C3CCCN(C(=O)c4sc(C)nc4C)C3)ccc2c1 (stereo not drawn) 22.6%
CCOC(=O)c1c(N)sc(C(C)=O)c1C 33%
CC1CCN(C(=O)/C(=C\c2ccccc2F)NC(=O)c2ccccc2)CC1 18.7%
S=c1[nH]nc(CSCc2ccc(Cl)cc2Cl)n1-c1ccccc1 34.7%
CC(=O)c1cc(C#N)c(SCC(=O)Nc2nccs2)nc1C 28.8%
CCc1ccc(-c2cc3c(=O)n(CC(=O)NCCCN4CCN(Cc5ccccc5)CC4)nc(C)n3n2)cc1 26.1%
COc1cc(CC(=O)NCc2cccs2)cc(OC)c1OC 1%
COc1cc2c(cc1OC)C(/C=C/c1ccco1)=NCC2 5.3%
Cn1cc(CN2CCCC(CO)C2)c(-c2ccc(Oc3ccccc3)cc2)n1 (stereo not drawn) 39.5%
COc1ccc(-n2cnnc2SCC(=O)Nc2cccc([N+](=O)[O-])c2)cc1 -3.1%
COc1cccc2cc(C(N)=O)/c(=N\NC(=O)c3ccccc3)oc12 43.7%
CCCCCn1c(=O)[nH]c2cc(C(=O)NCCCN3CCCCC3C)ccc2c1=O (stereo not drawn) 26.1%
COC(=O)c1ccc(/C=C2/C(=O)Oc3ccccc32)cc1 32.5%

inhibition, active:
Cc1ccc(-c2n[nH]c(=S)n2/N=C/c2cc3c(cc2[N+](=O)[O-])OCO3)cc1 99.7%
CCOc1ccc(/C(O)=C2\C(=O)C(=O)N(c3ccc(OC)cc3)C2c2ccccc2[N+](=O)[O-])cc1 (stereo not drawn) 60.8%
CCOc1ccccc1Nc1nnc(SCC(=O)Nc2cc(C)on2)s1 61.5%
COc1cc2[nH]c(=S)n(Cc3ccc(C)o3)c(=O)c2cc1OC 69.6%
O=C(COc1ccc(Cl)cc1Cl)N/N=C/c1ccccn1 61%
COc1cc(/C=N/n2c(C)n[nH]c2=S)ccc1OCc1ccccc1 69.1%
CCOC(=O)c1ccc(NC2Nc3cc(C)nn3S2)cc1 (stereo not drawn) 62.2%
Cn1c(-c2sc3cc(C(F)(F)F)cnc3c2-c2ccccc2)n[nH]c1=S 96.2%
O=C(C1CC1)N1N=C2CCCCC2C1(O)C(F)(F)F (stereo not drawn) 60.9%
Cc1nn(C)cc1C(=O)NNC(=S)Nc1ccc(Cl)cc1 97.7%
O=C(NC1CCCC1)C(=O)c1c[nH]c2ccccc12 62.6%
CCOC(=O)N1CCN(C(c2cccnc2)c2ccc3cccnc3c2O)CC1 (stereo not drawn) 96.9%
CCCCNC(=O)CSc1nc2ccc(NC(=O)CSc3nnc(COc4ccccc4C)n3C)cc2s1 74.2%
O=C(O)CSCC(=O)Nc1cccc(C(F)(F)F)c1 61.5%
